NPYLR7 agonist: agonists of mosquito NPYLR7 receptor, primary screen, cell-based, Aedes aegypti, calcium fluorescence, mosquito biting behavior | Aedes aegypti neuropeptide Y-like receptor 7 (NPYLR7) | HEK293T NPYLR7/Galpha15, GCaMP6s calcium fluorescence | activation, % at 10 µM | 270,000 tested, 0.15% active | AID 1259423, 2018; in the data active = activation above about 40%;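 also: 0% = vehicle and 100% = reference agonist at the receptor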
hcGAS inh: Primary biochemical luminescence assay for human cyclic GMP-AMP synthase inhibitors | Q8N884 | recombinant h-cGAS, ATP depletion, Kinase-Glo luminescence | inhibition, % at 12.5 µM | 290,000 tested, 0.081% active | AID 1259398, 2018;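 also: 0% = vehicle reaction and 100% = reaction without DNA for no activity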
mcGAS inh: cyclic GMP-AMP synthase inhibitors, mouse, primary biochemical chemiluminescence. Q8C6L5. recombinant cGAS, Kinase-Glo ATP depletion luminescence. inhibition, % at 12.5 µM. 160,000 tested, 0.15% active. AID 1259399, 2018;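 also: 0% = negative control wells and 100% = reference inhibitor with no enzyme activity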
Target sequence (Q8C6L5 whole entry, looked up): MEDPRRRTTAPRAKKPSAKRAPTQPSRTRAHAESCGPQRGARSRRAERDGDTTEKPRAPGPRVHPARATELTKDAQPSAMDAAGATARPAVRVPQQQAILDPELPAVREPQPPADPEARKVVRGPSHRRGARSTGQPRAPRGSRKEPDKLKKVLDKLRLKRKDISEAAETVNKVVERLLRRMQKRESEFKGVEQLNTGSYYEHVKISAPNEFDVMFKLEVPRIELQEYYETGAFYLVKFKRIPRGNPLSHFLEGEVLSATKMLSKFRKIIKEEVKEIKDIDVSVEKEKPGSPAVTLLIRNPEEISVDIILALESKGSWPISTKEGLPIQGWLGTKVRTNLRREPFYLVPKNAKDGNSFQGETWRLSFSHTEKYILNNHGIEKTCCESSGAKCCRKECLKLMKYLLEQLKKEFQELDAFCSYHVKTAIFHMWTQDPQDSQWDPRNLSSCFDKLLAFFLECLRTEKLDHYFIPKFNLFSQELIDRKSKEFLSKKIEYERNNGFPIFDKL
Active calls of the source: *; x = not tested or not shown; ! = not confirmed by another sample. Only some compounds are listed: those with a hit (about 0.28% of all), similar ones and a draw of the others. Rule as the data show it, unless noted: active = inhibition above about 40%; inactive = the rest.

SMILES	NPYLR7 agonist	hcGAS inh	mcGAS inh
N#Cc1c(N)oc(-c2ccccc2)c1-c1ccccc1	6	50*	34
CC(NS(=O)(=O)N1CCc2ccccc2C1)c1ccc(S(C)(=O)=O)cc1 (stereo unspecified)	2	2	x
Cc1ccc2[nH]c(O)c(N=NC(=O)COc3c(Cl)cc(Cl)cc3Cl)c2c1	3	-4	-6
CCOc1ccccc1NC(=O)N1CC(=O)N2CCc3c(F)cccc3C2C1 (stereo unspecified)	10	0	-3
Cc1c(Cl)cccc1N=Nc1c(-c2ccccc2)[nH]n(-c2nc(-c3ccccc3)cs2)c1=O	-3	53*	20
O=C(O)CN1C(=O)/C(=C\c2ccc(OC(=O)c3ccc(Cl)cc3)cc2)SC1=S	20	9	1
O=C(O)C=C1C(=O)Nc2ccccc21	-1	-6	-4
O=c1[nH]c(CCl)nc2c1cnn2Cc1ccccc1	12	-9	54*
CC(C)(C)c1ccc(-c2nc3ccc(Cl)cn3c2NCc2ccccc2)cc1	-4	-6	-7
Cc1ccc(/C=C2/Oc3cc(O)ccc3C2=O)s1	165*	6	-9
CCN1CCCC(NC(=O)c2nnn(-c3cccc(OC)c3)c2C)C1 (stereo unspecified)	0	-4	-1
O=C1/C(=C/c2cc3ccccc3o2)Oc2cc(O)ccc21	49*	-11	x
O=C1C(Cl)=CC(=NS(=O)(=O)c2ccccc2)C(Cl)=C1Cl	-7	59*	59*
O=C1/C(=C/c2cc3ccccc3o2)Oc2c1ccc(O)c2CN1CCN(CCO)CC1	108*	5	5
Nc1ncnc2c1ncn2C1OC(COP(=O)(O)OP(=O)(O)OP(=O)(O)OP(=O)(O)OCC2OC(n3cnc4c(N)ncnc43)C(O)C2O)C(O)C1O (stereo unspecified)	20	2	-1
Cc1cc(NC(=O)CSc2nc3c(-c4ccccc4)c(C)nn3c(=O)[nH]2)no1	9	46*	-3
COc1cc2oc(=O)cc(C)c2c(OC)c1OC(C)=O	-1	2	x
Cc1cccc(N2C(=O)c3cccc4c(N)ccc(c34)C2=O)c1	77	4	-1
O=C1c2cccc3c(C#Cc4ccccc4)ccc(c23)C(=O)N1c1ccccc1	5	-8	x
Cc1ccc(OCCNC(=O)CCc2ccccc2F)cc1	4	11	x
O=C1c2ccccc2C(=O)c2c1ccc(O)c2O	-16	-74	x
N#Cc1c(N)oc(-c2cccs2)c1-c1cccs1	-1	55*	x
CCC(CC)N(Cc1ccc2c(c1)OCO2)C(=O)CS(C)(=O)=O	x	-8	-11
CC(C(=O)O)n1c(O)c(C=C2C=Nc3ccccc32)sc1=S (stereo unspecified)	75*	1	-5
CCN1CCc2c(sc(NC(C)=O)c2-c2nc3ccccc3s2)C1	5	73*	94*
SMILES	NPYLR7 agonist	hcGAS inh	mcGAS inh
Nc1c(S(=O)(=O)O)cc(Nc2cccc3ccccc23)c2c1C(=O)c1ccccc1C2=O	-15	-23	x
CCN(CC)C1=CC2=CC(=C(C#N)C#N)CCC2CC1 (stereo unspecified)	615*	0	-2
O=c1c(C=NC2CC2)c(-c2ccccc2)[nH]n1-c1nc2ccccc2s1	3	60*	3
O=C(c1ccc(F)c(F)c1)N1CCN(Cc2cccc(-c3noc(-c4cccc(Cl)c4)n3)c2)CC1	14	-5	-3
Cc1c(Cl)ccc2sc(N(Cc3ccccn3)C(=O)c3cccc(N4C(=O)CCC4=O)c3)nc12	2	-5	-10
O=C1CCCN1C(=O)CSc1nnc(-c2cccc(Br)c2)o1	0	-8	x
CCNC(=O)CSc1ccc2c3c(cccc13)C(=O)c1ccccc1-2	37	2	x
COc1cccc(C=CC(=O)c2ccc(OC)c(OC)c2)c1	-1	-7	39
COC(=O)Cn1cc(CN2CCC(CO)(Cc3cccc(C(F)(F)F)c3)CC2)c2ccccc21	18	-7	-8
Cc1cc(C)c(S(=O)(=O)N2CCCN(c3nc(Cc4ccccc4)nc4c3c(C)nn4-c3ccccc3)CC2)c(C)c1	10	-2	-3
Oc1cccc2ccc(Nc3ccccn3)nc12	-14	57*	6
Cc1ccc(Cn2c(=O)n(C(C)C)c(=O)c3oc4ccccc4c32)cc1	9	-10	-8
O=C(NCc1ccccn1)c1cc2n(n1)CCN(Cc1cccc(F)c1)C2=O	10	-1	-5
Cc1ccc(C=c2sc(=C(C#N)C(=O)C(C)(C)C)n(CCCN3CCOCC3)c2=O)s1	18	-14	x
CS(=O)(=O)c1ccc(-c2cccc3c2OC(CNC(=O)c2cc[n+]([O-])cc2)C3)cc1 (stereo unspecified)	76*	-6	-10
CCN(CC)CCNC(=O)C1=C(C)C(=O)OC12CCCCC2	5	-7	-6
Cc1ncc(CNC(=O)N2CCC(C(C)C)CC2)s1	2	-4	x
O=C1NC(=NS(=O)(=O)c2ccccc2)SC1=Cc1cc([N+](=O)[O-])ccc1O	61*	35	75*
COc1ccc(/C=C2\Oc3c(ccc4c3CN(Cc3ccncc3)CO4)C2=O)cc1OC	83*	-4	-9
CC1CN(Cc2ccccc2)c2nc3c(c(=O)n(Cc4ccccc4F)c(=O)n3C)n2C1 (stereo unspecified)	7	0	-8
CC1(C(=O)Nc2ccccc2)CCN1C(=O)Cc1cc(F)ccc1F (stereo unspecified)	4	-6	-6
CCN(CC)CCNc1ccc(CO)c2sc3ccccc3c(=O)c12	-4	54*!	x
O=C(CCn1nnc(-c2ccccc2)n1)NC1CCCCC1	2	-10	x
Cn1c(C(C#N)=Cc2ccc([N+](=O)[O-])s2)nc2ccccc21	10	-4	x
COc1ccc(NCc2cc(OC)c3c(c2)OCCO3)cn1	3	-6	-6
SMILES	NPYLR7 agonist	hcGAS inh	mcGAS inh
CN(C)c1cccc(Nc2ccc(-c3ccc(CCC(=O)O)cc3)cn2)c1	3	0	-2
O=C1/C(=C/N2CCC3(CC2)OCCO3)Oc2cc(O)ccc21	-6	-7	-12
O=C1CSC(=S)N1N=Cc1ccc([N+](=O)[O-])o1	3	4	59*
O=C(O)CCc1cccs1	1	-3	x
O=C(O)CCC(=O)c1cccs1	0	48*	-7
COCC(=O)N1CCCC(C(=O)NC2CCCC[C@H]2NC(=O)c2ccccc2)C1 (stereo partly specified)	x	-6	-11
CC(C)(C)c1ccc(S(=O)(=O)Nc2cc(Sc3ncn[nH]3)c(O)c3ccccc23)cc1	-7	-8	14
N#Cc1c(N)nc2c(c1N)C(Sc1ccccc1)c1ccc(O)cc1O2 (stereo unspecified)	413*	-6	x
COc1ccc(/C=C\C(=O)Nc2cc(=O)n(C)c(=O)n2C)cc1OC	10	-11	-7
O=c1oc2ccccc2n1CN1CCCCC1c1nc2ccccc2s1 (stereo unspecified)	-2	2	x
CCS(=O)(=O)N1CCN(S(C)(=O)=O)CC1	-1	0	x
Cc1cc(C)c(NC(=O)Cn2c(-c3nnc(C)o3)cc3ccccc32)c(C)c1	3	-5	-6
CC(CNC(=O)c1cnn(C)c1)Oc1ccccc1Br (stereo unspecified)	5	-10	-6
COc1cc(C2Nc3ccccc3-c3nnc(SC)nc3O2)cc(Br)c1OC (stereo unspecified)	-1	-9	-3
O=c1[nH]c2ccc(S(=O)(=O)Nc3ccccc3Oc3ccccc3Cl)cc2o1	13	10	x

Assay outcomes (PubChem)
